According to PubChem BioAssay:
Records with an inconclusive call do not appear. The source made the active and inactive calls.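 Rule for the calls, unless noted: active = inhibition above 50%, about 3 SD of the validation set; inactive = the rest.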

Key:
[1] = yeast TOR pathway RPL19A-GFP modulators, primary screen, cell-based, S. cerevisiae, multiplex flow cytometry (AID 1862; in the data active = percent of DMSO control GFP below about 86%;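 note: lower values mimic rapamycin by blocking the RPL19A rise seen in DMSO cells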); details: S. cerevisiae RPL19A-GFP strain, flow cytometry fluorescence, 3 h; at 10 µM; stronger effect = lower value
[2] = modulators of MEP2-GFP levels in yeast, primary screen, S. cerevisiae, multiplex flow cytometry (AID 1867;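 active = GFP response, as percent of the DMSO control, above the screen-wide mean plus 3 SD, about 139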;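 note: median GFP channel fluorescence of barcode-gated MEP2-GFP cells measured by flow cytometry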); details: S. cerevisiae MEP2-GFP strain, 3 h, at 10 µM, stronger effect = higher value, 100% means same as DMSO wells
[3] = modulators of CIT2-GFP expression in yeast, primary screen, S. cerevisiae, GFP fusion, multiplex flow cytometry (AID 1870;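 active = percent response above a set limit, the screen-wide mean plus 3 SD, cut at about 130% in these data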;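 note: barcoded CIT2-GFP strain pooled with four other GFP strains with rapamycin as positive control; median GFP fluorescence per well over plate mean of DMSO wells so 100% = DMSO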); details: 3 h, at 10 µM, stronger effect = higher value
[4] = modulators of LAP4-GFP expression in yeast, primary screen, S. cerevisiae, multiplex flow cytometry (AID 1873;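 active = GFP signal, as percent of the solvent control, above the screen mean plus 3 SD, about 149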); details: 3 h, at 10 µM, stronger effect = higher value
[5] = modulators of AGP1-GFP expression in yeast TOR pathway, primary screen, cell-based, multiplex flow cytometry, S. cerevisiae (AID 1887;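 active = GFP signal above the screen-wide mean plus 3 SD, that is over about 124.5% of the solvent control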;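 note: AGP1-GFP fusion strain of S. cerevisiae within a five-strain barcoded multiplex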); details: 3 h, at 10 µM, stronger effect = higher value
[6] = inhibitors of CD8+ T cell-vesicle binding, pilot screen, LFA-1/ICAM-1 modulator project, MLPCN validation set, flow cytometry (AID 2523;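 active = response below a set limit, under 55% cells CD8-positive and vesicle-bound, and CD8 cells' 90th-percentile brightness under 279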;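 for vesicle binding response: mean PE anti-B7-1 fluorescence of CD8+ cells relative to row control; 100% = QL9-loaded vesicles with DMSO vehicle in the same plate row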); details: 2C mouse CD8+ T cells, at 7 µM, stronger effect = lower value; double positive events: measured here: CD8+/vesicle+ event percentage
[7] = biological target: Integrin beta-1 (Homo sapiens) + Integrin alpha-4 (Homo sapiens) (UniProt P13612+P05556); test: inhibition of HUTS-21 binding to VLA-4, pilot screen, VLA-4 allosteric modulator project, U937 cells, HUTS-21 mAb, flow cytometry, validation set (AID 2674); details: HUTS-21 LIBS mAb binding, at 6.7 µM, stronger effect = higher value, binding induced by LDV ligand;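 note: antibody binding induced by the VLA-4 ligand LDV present at three times its Kd; 0% = LDV ligand with antibody and no compound and 100% = antibody without LDV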
[8] = superoxide lowering in aged yeast cells, pilot screen, validation compound set (AID 2706;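 active = superoxide response below 65% of plate, a cut near 3 SD across the whole screen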;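 note: yeast exposed to compound for one week at 30 degrees C before staining; 100% = mean of all compound wells on the same plate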); details: S. cerevisiae aging, superoxide DHE fluorescence; at 10 µM; stronger effect = lower value
[9] = biological target: Beta-adrenergic receptor kinase 1 (Homo sapiens) (UniProt P25098); test: GRK2 binders displacing RNA aptamer, biochemical, validation, human GRK2, bead flow cytometry (AID 488806;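 active = aptamer binding inhibition above 30%, about 3 SD of noise from non-fluorescent compounds; inactive = inhibition at or below 30%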); details: bead-bound GRK2, FAM-aptamer displacement, at 10 µM, stronger effect = higher value
[10] = biological target: Beta-2 adrenergic receptor (Homo sapiens) (UniProt P07550); test: beta2AR agonists driving receptor internalization, pilot screen, cell-based, FAP fluorogen, flow cytometry, validation set (AID 504459;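 active = percent response above 42, roughly 3 SD of non-fluorescent test compounds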;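 note: agonist-driven loss of surface beta2AR via internalization measured by FAP dye flow cytometry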); details: Am2.2-beta2AR cells, FAP surface receptor flow cytometry; at 10 µM; stronger effect = higher value
[11] = biological target: AP-2 complex subunit beta (Homo sapiens) (UniProt P63010); test: inhibitors of arrestin peptide binding to AP2, pilot screen, biochemical, validation set, GST-AP2 beads, flow cytometry (AID 504541;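 active = inhibition above 54%, about 3 SD of non-fluorescent compounds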;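 note: AP2 carries R879A mutation and is captured from E. coli lysate; bead-bound FITC arrestin peptide fluorescence measuring arrestin peptide binding to AP2; 0% = DMSO wells and 100% = excess unlabeled arrestin peptide control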); details: FITC arrestin peptide, at 10 µM, stronger effect = higher value, AP2 beta2 appendage fragment, R879A mutant
[12] = yeast V-ATPase proton transport modulators, S. cerevisiae, pHLuorin, HTS validation (AID 504600; in the data active = response above about 15%;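 note: plate controls were DMSO for no effect and reference compound for full effect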); details: S. cerevisiae pHLuorin cytosolic pH, at 10 µM, stronger effect = higher value
[13] = system: anti-desmoglein-3 scFv antibody binding to human DSG3; test: inhibitors of anti-DSG3 scFv binding to DSG3, pilot screen, biochemical, validation compound set, bead-based, flow cytometry (AID 588368;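 active = binding below the plate cutoff, the plate median minus 3 SD, with a reading above zero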;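 note: signal is the median channel fluorescence of bead-bound GFP antibody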); details: Protein G beads, DSG3-Fc, scFv-GFP binding, at 10 µM, stronger effect = lower value
[14] = inhibitors of fungal efflux pumps CDR1, CDR2, MDR1, pilot screen, validation compound set, multiplex, phenotypic (AID 588506;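 active = efflux inhibition above 0.42, the validation set average plus 4 SD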;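 note: Nile Red retained in cells so higher fluorescence means more efflux inhibition; 0 = negative control wells and 1 = enniatin B 25 µM full block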); details: S. cerevisiae pump-expressing triplex, Nile Red efflux flow cytometry; at 10 µM; stronger effect = higher value; the pumps come from Candida albicans
[15] = biological target: ATP-binding cassette sub-family B member 6 (Homo sapiens) (UniProt Q9NP58); test: ABCB6 transporter inhibitors, pilot screen, K562-ABCB6 cells, flow cytometry, validation set (AID 588550;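 active = inhibition above the screen-wide mean plus 3 SD, about 51%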;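 note: 0% = DMSO wells and 100% = benzethonium chloride 70 µM positive control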); details: K562-ABCB6 porphyrin accumulation, 1 h, at 10 µM, stronger effect = higher value
[16] = promoters of myeloid differentiation in arrested cells, primary screen, cell-based, GFP/MAC1 double positive, flow cytometry, validation set (AID 588685;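 active = differentiation response of at least 50%, scaled between solvent and reference control, from cells with both markers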;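 note: compound exposure lasts four days before antibody staining and flow analysis; 0% = DMSO wells and 100% = 5 µM fulvestrant positive control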); details: ER-HoxA9 marrow cells, stronger effect = higher value, normalized: vehicle 0, fulvestrant 100

Integrin beta-1 (Homo sapiens) + Integrin alpha-4 (Homo sapiens), sequence (P05556 whole entry, looked up): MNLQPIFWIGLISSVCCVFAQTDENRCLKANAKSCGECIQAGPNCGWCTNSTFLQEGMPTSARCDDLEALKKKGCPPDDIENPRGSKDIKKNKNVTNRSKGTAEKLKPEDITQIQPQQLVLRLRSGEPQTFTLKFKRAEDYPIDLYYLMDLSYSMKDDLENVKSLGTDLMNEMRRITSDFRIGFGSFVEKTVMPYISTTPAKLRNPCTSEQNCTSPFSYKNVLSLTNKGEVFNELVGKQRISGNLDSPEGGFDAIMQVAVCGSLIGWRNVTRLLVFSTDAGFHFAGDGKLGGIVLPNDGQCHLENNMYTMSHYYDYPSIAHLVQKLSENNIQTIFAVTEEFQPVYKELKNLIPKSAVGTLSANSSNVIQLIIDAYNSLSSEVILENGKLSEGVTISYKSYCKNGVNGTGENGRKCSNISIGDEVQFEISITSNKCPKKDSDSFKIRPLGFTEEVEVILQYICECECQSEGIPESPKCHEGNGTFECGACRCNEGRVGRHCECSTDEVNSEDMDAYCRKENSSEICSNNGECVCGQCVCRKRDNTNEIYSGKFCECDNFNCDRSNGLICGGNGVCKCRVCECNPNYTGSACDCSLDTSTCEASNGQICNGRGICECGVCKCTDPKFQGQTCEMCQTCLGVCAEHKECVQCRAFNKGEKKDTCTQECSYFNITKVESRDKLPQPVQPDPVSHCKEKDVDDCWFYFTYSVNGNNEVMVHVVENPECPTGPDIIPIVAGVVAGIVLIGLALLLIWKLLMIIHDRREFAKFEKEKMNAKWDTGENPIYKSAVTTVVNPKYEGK
Integrin beta-1 (Homo sapiens) + Integrin alpha-4 (Homo sapiens), sequence (P13612 whole entry, looked up): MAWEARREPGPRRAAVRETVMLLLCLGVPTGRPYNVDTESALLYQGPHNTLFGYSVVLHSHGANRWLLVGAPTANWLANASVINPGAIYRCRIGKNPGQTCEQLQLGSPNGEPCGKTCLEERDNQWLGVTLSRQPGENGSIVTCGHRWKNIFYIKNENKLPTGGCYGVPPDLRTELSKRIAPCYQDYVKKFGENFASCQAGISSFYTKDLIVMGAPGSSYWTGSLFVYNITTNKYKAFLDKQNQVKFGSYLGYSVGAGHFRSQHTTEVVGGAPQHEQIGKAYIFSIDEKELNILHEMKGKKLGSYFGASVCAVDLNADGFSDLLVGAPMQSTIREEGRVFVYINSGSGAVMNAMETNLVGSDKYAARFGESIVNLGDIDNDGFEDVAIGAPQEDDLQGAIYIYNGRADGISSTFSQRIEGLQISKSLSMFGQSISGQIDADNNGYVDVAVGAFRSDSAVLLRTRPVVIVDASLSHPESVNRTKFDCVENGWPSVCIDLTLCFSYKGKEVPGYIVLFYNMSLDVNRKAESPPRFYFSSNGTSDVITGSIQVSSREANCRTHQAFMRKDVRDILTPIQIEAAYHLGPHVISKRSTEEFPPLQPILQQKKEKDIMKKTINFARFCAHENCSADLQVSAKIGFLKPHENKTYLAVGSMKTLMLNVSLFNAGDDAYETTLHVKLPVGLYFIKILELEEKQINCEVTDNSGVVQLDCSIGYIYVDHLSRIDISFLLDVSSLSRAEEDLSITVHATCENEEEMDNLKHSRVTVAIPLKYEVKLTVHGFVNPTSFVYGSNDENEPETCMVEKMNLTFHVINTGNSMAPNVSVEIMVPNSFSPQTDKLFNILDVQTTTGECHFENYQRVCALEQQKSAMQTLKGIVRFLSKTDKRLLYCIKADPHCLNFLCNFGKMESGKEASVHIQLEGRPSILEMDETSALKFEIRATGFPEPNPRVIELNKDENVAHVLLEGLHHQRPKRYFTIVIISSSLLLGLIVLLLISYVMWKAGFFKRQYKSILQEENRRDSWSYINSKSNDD
Beta-2 adrenergic receptor (Homo sapiens), sequence (P07550 whole entry, looked up): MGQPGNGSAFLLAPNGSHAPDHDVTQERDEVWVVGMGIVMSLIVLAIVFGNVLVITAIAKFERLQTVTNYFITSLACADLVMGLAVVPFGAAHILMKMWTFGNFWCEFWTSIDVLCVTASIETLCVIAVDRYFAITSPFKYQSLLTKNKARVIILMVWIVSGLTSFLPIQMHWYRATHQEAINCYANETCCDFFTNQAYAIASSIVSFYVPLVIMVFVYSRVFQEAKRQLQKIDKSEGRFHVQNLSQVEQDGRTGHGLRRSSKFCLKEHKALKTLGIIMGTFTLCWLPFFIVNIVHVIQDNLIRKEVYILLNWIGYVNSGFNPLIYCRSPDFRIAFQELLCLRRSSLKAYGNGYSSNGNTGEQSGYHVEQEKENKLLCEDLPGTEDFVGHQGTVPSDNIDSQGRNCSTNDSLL
ATP-binding cassette sub-family B member 6 (Homo sapiens), sequence (Q9NP58 whole entry, looked up): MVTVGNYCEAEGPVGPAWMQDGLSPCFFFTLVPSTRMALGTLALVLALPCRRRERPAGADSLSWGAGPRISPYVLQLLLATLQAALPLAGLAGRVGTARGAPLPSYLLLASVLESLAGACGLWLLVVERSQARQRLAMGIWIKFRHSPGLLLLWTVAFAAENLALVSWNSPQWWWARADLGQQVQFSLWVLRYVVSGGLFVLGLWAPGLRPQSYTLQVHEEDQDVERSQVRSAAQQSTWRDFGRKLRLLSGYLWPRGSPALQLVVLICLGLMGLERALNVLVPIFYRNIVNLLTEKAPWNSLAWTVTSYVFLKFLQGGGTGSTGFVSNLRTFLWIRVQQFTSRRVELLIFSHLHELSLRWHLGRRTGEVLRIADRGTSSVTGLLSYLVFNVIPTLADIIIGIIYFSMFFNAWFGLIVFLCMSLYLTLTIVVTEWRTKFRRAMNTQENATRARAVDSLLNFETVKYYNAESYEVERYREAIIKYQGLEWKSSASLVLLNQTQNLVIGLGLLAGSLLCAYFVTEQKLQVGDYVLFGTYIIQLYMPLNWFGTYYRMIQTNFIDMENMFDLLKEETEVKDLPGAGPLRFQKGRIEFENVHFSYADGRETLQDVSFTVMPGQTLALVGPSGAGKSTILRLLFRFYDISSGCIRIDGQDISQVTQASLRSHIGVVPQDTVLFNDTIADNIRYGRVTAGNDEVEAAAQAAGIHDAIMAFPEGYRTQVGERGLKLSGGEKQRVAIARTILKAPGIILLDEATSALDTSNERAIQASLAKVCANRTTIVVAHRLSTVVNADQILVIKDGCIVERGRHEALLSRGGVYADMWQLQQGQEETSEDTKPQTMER
AP-2 complex subunit beta (Homo sapiens), sequence (P63010 whole entry, looked up, the tested form may be a part, one chain of several): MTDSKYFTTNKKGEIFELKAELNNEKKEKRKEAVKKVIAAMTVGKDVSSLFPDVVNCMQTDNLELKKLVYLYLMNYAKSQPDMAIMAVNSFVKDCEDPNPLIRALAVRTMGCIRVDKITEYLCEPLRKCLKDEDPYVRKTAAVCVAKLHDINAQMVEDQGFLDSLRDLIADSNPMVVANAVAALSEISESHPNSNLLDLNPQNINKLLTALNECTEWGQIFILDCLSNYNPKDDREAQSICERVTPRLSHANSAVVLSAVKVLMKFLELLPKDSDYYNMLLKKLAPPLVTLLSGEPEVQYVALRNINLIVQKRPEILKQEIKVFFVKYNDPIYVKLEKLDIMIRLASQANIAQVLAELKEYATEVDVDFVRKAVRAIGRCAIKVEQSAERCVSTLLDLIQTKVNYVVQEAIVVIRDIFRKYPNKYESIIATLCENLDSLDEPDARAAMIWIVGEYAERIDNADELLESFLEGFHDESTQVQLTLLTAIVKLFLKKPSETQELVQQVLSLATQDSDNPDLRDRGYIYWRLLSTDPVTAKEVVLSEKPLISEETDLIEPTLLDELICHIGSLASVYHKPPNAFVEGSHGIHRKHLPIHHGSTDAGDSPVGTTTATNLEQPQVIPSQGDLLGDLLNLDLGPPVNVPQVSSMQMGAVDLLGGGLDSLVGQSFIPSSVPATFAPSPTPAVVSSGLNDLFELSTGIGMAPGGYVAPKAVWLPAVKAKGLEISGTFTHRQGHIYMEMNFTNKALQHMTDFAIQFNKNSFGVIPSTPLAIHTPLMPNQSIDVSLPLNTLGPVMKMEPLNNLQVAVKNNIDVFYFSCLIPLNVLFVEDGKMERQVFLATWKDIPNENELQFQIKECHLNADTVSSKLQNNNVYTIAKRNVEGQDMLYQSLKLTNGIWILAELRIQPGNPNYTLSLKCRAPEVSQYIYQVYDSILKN
Beta-adrenergic receptor kinase 1 (Homo sapiens), sequence (P25098 whole entry, looked up): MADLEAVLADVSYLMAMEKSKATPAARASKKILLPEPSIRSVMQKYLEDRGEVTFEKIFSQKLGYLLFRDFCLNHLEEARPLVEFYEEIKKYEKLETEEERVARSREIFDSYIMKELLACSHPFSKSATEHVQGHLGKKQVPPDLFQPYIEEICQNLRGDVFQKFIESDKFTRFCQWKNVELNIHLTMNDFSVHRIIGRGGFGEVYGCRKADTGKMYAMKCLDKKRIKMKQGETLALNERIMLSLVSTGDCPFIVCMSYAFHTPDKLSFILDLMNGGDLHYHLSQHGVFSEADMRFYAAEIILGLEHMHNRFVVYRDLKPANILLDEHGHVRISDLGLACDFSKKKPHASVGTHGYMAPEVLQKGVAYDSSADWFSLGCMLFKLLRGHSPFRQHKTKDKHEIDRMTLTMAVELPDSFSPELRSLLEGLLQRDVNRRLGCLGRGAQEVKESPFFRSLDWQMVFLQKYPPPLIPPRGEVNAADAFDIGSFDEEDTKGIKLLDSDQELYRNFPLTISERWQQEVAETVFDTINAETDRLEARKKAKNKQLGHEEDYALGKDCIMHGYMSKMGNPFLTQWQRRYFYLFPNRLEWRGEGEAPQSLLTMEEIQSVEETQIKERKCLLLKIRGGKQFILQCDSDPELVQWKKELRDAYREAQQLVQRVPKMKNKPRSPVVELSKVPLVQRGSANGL

Compound | percent of DMSO control GFP [1] | GFP response vs DMSO [2] | percent response of DMSO control [3] | GFP response vs DMSO [4] | GFP response, % of DMSO [5] | double positive events [6] [%] | vesicle binding response [6] | inhibition [7] | superoxide response (% of plate) [8] | aptamer binding inhibition [9] | response [10] | inhibition [11] | response [12] | binding (% of control) [13] | efflux inhibition (fraction of control) [14] | inhibition [15] | differentiation response [16]
CC1(C)CC(C(CC(=O)N2CCCC2)Cc2ccccc2)CCO1 (stereo not drawn) | 100% (inactive) | 99.7% (inactive) | 104% (inactive) | 102% (inactive) | 106% (inactive) | 62.9 | 118% (inactive) | -2.43% (inactive) | 107% (inactive) | -2% (inactive) | -11% (inactive) | 21.8% (inactive) | -8.82% (inactive) | 103% (inactive) | 0.36 (inactive) | 18% (inactive) | 15.9% (inactive)
O=C(O)c1ccccc1Nc1cccc(C(F)(F)F)c1 | 95% (inactive) | 103% (inactive) | 88.2% (inactive) | 93.1% (inactive) | 82.4% (inactive) | 74 | 7820% (inactive) | -15.4% (inactive) | 98.3% (inactive) | 2% (inactive) | -9.88% (inactive) | -15.2% (inactive) | 1.34% (inactive) | 98.2% (inactive) | -0.24 (inactive) | 112% (active) | 18.4% (inactive)
CCOC(=O)C(=O)N1CCN(c2ccccc2OC)CC1 | 97.9% (inactive) | 112% (inactive) | 98.6% (inactive) | 94.8% (inactive) | 104% (inactive) | 64.7 | 175% (inactive) | -9.13% (inactive) | 98% (inactive) | 3% (inactive) | 3.6% (inactive) | 14.2% (inactive) | -4.83% (inactive) | 102% (inactive) | -0.125 (inactive) | 7% (inactive) | -8.96% (inactive)
Cc1cc(C)cc(Nc2nc3c([nH]2)c(=O)n(C)c(=O)n3C)c1 | 102% (inactive) | 105% (inactive) | 112% (inactive) | 103% (inactive) | 105% (inactive) | 63.9 | 212% (inactive) | 6.95% (inactive) | 89.7% (inactive) | -6% (inactive) | 6.07% (inactive) | 61% (active) | -8.26% (inactive) | 102% (inactive) | -0.14 (inactive) | -9% (inactive) | 10.1% (inactive)
CC1=NN(c2ccccc2)C(=O)C1 | 108% (inactive) | 106% (inactive) | 109% (inactive) | 99.1% (inactive) | 111% (inactive) | 62.5 | 206% (inactive) | -14.5% (inactive) | 91% (inactive) | -3% (inactive) | 3.52% (inactive) | -6.32% (inactive) | 0.56% (inactive) | 101% (inactive) | -0.1 (inactive) | -1% (inactive) | 2.74% (inactive)
CN(C)CCOCCOc1ccc(Cl)cc1Br | 93.7% (inactive) | 119% (inactive) | 101% (inactive) | 77% (inactive) | 90.3% (inactive) | 47.1 | 160% (inactive) | -2.27% (inactive) | 97.8% (inactive) | -6% (inactive) | -10% (inactive) | -6.43% (inactive) | 1.08% (inactive) | 105% (inactive) | 0.09 (inactive) | 4% (inactive) | 13.1% (inactive)
O=c1[nH]c(=O)n([C@H]2C[C@H](O)[C@@H](CO)O2)cc1C(F)(F)F | 103% (inactive) | 101% (inactive) | 97.8% (inactive) | 94% (inactive) | 94.8% (inactive) | 58.6 | 48.9% (inactive) | -11.9% (inactive) | 108% (inactive) | 1% (inactive) | -1.49% (inactive) | 13.9% (inactive) | -1.8% (inactive) | 100% (inactive) | 0.02 (inactive) | 1% (inactive) | -1.71% (inactive)
Fc1ccccc1CNCCC(Cc1ccccc1)c1ccc2c(c1)OCO2 (stereo not drawn) | 98.8% (inactive) | 107% (inactive) | 96% (inactive) | 90.2% (inactive) | 94.9% (inactive) | 63.8 | 99.6% (inactive) | 8.28% (inactive) | 104% (inactive) | -1% (inactive) | 14% (inactive) | 11.7% (inactive) | 1.06% (inactive) | 105% (inactive) | -0.22 (inactive) | 4% (inactive) | -5.68% (inactive)
CCCN(CCC)C(=O)C(CCC(=O)O)NC(=O)c1ccccc1 (stereo not drawn) | 98.8% (inactive) | 109% (inactive) | 95.4% (inactive) | 92% (inactive) | 94.5% (inactive) | 59.4 | 977% (inactive) | 7.85% (inactive) | 94.3% (inactive) | 7% (inactive) | -4.18% (inactive) | -5.39% (inactive) | -4.29% (inactive) | 99.8% (inactive) | -0.2 (inactive) | -8% (inactive) | 6.11% (inactive)
COc1cc(C2Nc3ccccc3NC3=C2C(=O)CC(c2ccc(OC)c(OC)c2)C3)ccc1O (stereo not drawn) | 107% (inactive) | 95.2% (inactive) | 117% (inactive) | 64.1% (inactive) | 92.2% (inactive) | 53.7 | 104% (inactive) | -3.16% (inactive) | 107% (inactive) | 3% (inactive) | 0.79% (inactive) | -8.83% (inactive) | 1.04% (inactive) | 98.4% (inactive) | -0.35 (inactive) | 11% (inactive) | -18.4% (inactive)
Cc1ccc(Cl)c(Nc2ccccc2C(=O)O)c1Cl | 98.9% (inactive) | 103% (inactive) | 94.4% (inactive) | 114% (inactive) | 98% (inactive) | 60.7 | 123% (inactive) | 2.29% (inactive) | 95.2% (inactive) | 2% (inactive) | -14.2% (inactive) | 1.34% (inactive) | 11.1% (inactive) | 103% (inactive) | -0.13 (inactive) | 2% (inactive) | -4.99% (inactive)
Cc1ccc(S(=O)(=O)N[C@@H](Cc2ccccc2)C(=O)CCl)cc1 | 99.2% (inactive) | 91.8% (inactive) | 92.5% (inactive) | 108% (inactive) | 107% (inactive) | 59.9 | 101% (inactive) | 48.3% (inactive) | 100% (inactive) | 8% (inactive) | 11.3% (inactive) | -2.91% (inactive) | -3.47% (inactive) | 99% (inactive) | 0.04 (inactive) | 9% (inactive) | -4% (inactive)
COc1ccccc1OCC(=O)O | 96.3% (inactive) | 107% (inactive) | 98.6% (inactive) | 122% (inactive) | 103% (inactive) | 61.5 | 167% (inactive) | 3.67% (inactive) | 106% (inactive) | -3% (inactive) | -4.79% (inactive) | -3.11% (inactive) | -0.38% (inactive) | 99.3% (inactive) | -0.06 (inactive) | 6% (inactive) | -26.4% (inactive)
Nc1nc2c(nc(SCc3ccccc3Br)n2C2OC(CO)C(O)C2O)c(=O)[nH]1 (stereo not drawn) | 102% (inactive) | 97.4% (inactive) | 101% (inactive) | 108% (inactive) | 101% (inactive) | 62.7 | 50.1% (inactive) | -1.79% (inactive) | 94.9% (inactive) | 0% (inactive) | 17.9% (inactive) | 26.3% (inactive) | -4.55% (inactive) | 90.9% (inactive) | 0.12 (inactive) | 1% (inactive) | -23.2% (inactive)
C(=C\c1ccc2ccccc2n1)/c1ccccc1 | 102% (inactive) | 96.3% (inactive) | 98.6% (inactive) | 97.4% (inactive) | 93.2% (inactive) | 63.3 | 306% (inactive) | -27.7% (inactive) | 94.9% (inactive) | 3% (inactive) | 5.82% (inactive) | -3.54% (inactive) | 0.75% (inactive) | 105% (inactive) | -0.31 (inactive) | 114% (active) | -8.8% (inactive)
Cn1cc(CN2CCN(CCO)CC2)c(-c2ccc(Oc3ccccc3)cc2)n1 | 102% (inactive) | 102% (inactive) | 96.7% (inactive) | 114% (inactive) | 100% (inactive) | 61 | 244% (inactive) | 13.2% (inactive) | 82.1% (inactive) | 0% (inactive) | 11.3% (inactive) | -1.86% (inactive) | 3.7% (inactive) | 99.7% (inactive) | -0.28 (inactive) | 6% (inactive) | 15.2% (inactive)
COc1ccc(C(=O)CCN2CCc3cc(OC)c(OC)cc3C2)cc1 | 104% (inactive) | 116% (inactive) | 107% (inactive) | 70.3% (inactive) | 99.7% (inactive) | 59 | 115% (inactive) | 1.12% (inactive) | 111% (inactive) | 2% (inactive) | 2.49% (inactive) | -1.91% (inactive) | -2.28% (inactive) | 96.7% (inactive) | 0.42 (inactive) | 13% (inactive) | 4.97% (inactive)
O=C(NCCc1c[nH]c2ccccc12)OCCSS(=O)(=O)O | 101% (inactive) | 101% (inactive) | 108% (inactive) | 102% (inactive) | 100% (inactive) | 66.8 | 1060% (inactive) | -6.68% (inactive) | 106% (inactive) | 3% (inactive) | -2.85% (inactive) | -1.88% (inactive) | 3.36% (inactive) | 99.7% (inactive) | -0.07 (inactive) | 7% (inactive) | 2.2% (inactive)
O=C(NCC1CCCO1)c1ccc(OC2CCN(C(=O)C3CC3)CC2)cc1 (stereo not drawn) | 98.2% (inactive) | 106% (inactive) | 97.8% (inactive) | 96.6% (inactive) | 99.4% (inactive) | 63.1 | 5260% (inactive) | -22.2% (inactive) | 94% (inactive) | 2% (inactive) | -3.28% (inactive) | -5.78% (inactive) | 0.79% (inactive) | 101% (inactive) | -0.01 (inactive) | 3% (inactive) | -6.6% (inactive)
